Screens: PubChem BioAssay, National Center for Advancing Translational Sciences (NCATS)
Only some compounds are listed: those with a hit (about 8% of all), similar ones and a draw of the others.
TSHR antag = human thyrotropin receptor antagonism; P16473; TSHR-expressing cells, TSH-stimulated cAMP HTRF, 2 h; stronger effect = lower value; activity change, negative = inhibition, % at 11.5 µM; 0.2% of 330,000 active;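 active = activity change below a set negative limit, meaning inhibition stronger than a set level, cut at about -70% in these data; inconclusive = activity change between two set negative limits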
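Competitive HTRF cAMP read-out (cryptate anti-cAMP antibody, cAMP-d2; 30 min, room temperature) in freshly harvested TSHR cells. Compounds added before TSH at EC80 (4nM final), followed by 2 hours' incubation at 37 deg C.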
ELG1 DNA repair = blocks ELG1-dependent DNA repair in HEK293T cells; AID 504467; Potency, µM (titrated, usually from 46.1 µM), actives largely listed as inhibitors; HEK293T ELG1-luciferase reporter, luminescence, 16 h; DNA damage induced by 5-fluorouridine; 2.3% of 330,000 active; also: nearly all actives have a fitted effect of over 55% in size
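In this reporter screen, reduction of luminescence relative to DMSO vehicle indicated activity. Compounds and 5-fluorouridine were added together to 2,000 cells per well, incubated for 16 hr at 37 °C, then developed with ONE-Glo.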
RORg inh = inhibitors of mouse ROR gamma transcriptional activity. Drosophila S2 Gal4-RORgamma UAS-luciferase reporter, 20 h. P51450. Potency, µM (highest dose often 53.6 µM), actives largely listed as inhibitors. 5.4% of 310,000 active; also: nearly all actives have a fitted effect of over 60% in size
Target sequence (P51450 whole entry, looked up, the tested form may be a part): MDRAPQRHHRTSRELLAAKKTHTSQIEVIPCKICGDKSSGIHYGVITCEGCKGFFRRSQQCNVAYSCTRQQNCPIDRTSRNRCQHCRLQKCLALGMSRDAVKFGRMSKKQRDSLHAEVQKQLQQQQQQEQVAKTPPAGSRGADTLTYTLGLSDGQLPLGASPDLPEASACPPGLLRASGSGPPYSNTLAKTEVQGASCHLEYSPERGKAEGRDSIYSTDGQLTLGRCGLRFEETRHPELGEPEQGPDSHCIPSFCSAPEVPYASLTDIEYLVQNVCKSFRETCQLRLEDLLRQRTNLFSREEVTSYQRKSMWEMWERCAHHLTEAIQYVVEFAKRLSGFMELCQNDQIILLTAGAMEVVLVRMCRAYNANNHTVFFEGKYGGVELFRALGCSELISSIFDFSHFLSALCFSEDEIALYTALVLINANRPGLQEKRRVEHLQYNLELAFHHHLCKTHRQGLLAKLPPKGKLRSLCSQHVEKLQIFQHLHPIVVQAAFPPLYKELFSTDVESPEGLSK
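Drosophila S2 cells stably expressing Gal4-DBD/mouse RORγ fusion under metallothionein promoter plus UAS-luciferase; compound 1 h, then 700 uM CuSO4 induction for 20 h at ambient temperature; inhibition read as reduced luminescence.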
FBPA coupling cs = inhibits coupling enzyme system, counter-screen for aldolase hits. coupling enzyme system counterscreen, AmpLite Red fluorescence. activity change, negative = inhibition, % at 58.2 µM, hits read low. 0.67% of 290,000 active. AID 2472; in the data active = activity change below about -30%
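First, compound is pin-transferred into glyceraldehyde-3-phosphate coupling-enzyme reagent at 57.5 uM final and held 10 min at RT. Next, substrate, coupling system and AmpLite Red are added. After 20 min RT, fluorescence (525/598 nm) is read.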
Gal4-VP16 FLuc = inhibits Gal4-VP16 luciferase reporter, ROR gamma counter-screen. Potency, µM (series often up to 53.6 µM), actives largely listed as inhibitors. Drosophila S2 Gal4-VP16 UAS-luciferase, luminescence, 20 h. 3.5% of 310,000 active. AID 2546;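 also: Gal4-VP16 expression switched on by copper sulfate through the metallothionein promoter; nearly all actives have a fitted effect of over 50% in size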
Large screens that a line does not name were inactive. Unless noted, calls follow the shape of the dose curve; as a rule, active = well fitted curve in the direction sought with a large enough effect; inconclusive = small, poorly fitted or top-dose-only effect, or another doubt; inactive = no such curve, though single readings can be large; an effect the other way counts as inactive or inconclusive.

COc1ccc(-c2ccc(/C=N/NC(=O)c3cccnc3)o2)c([N+](=O)[O-])c1	ELG1 DNA repair inconclusive, RORg inh 20µM, Gal4-VP16 FLuc inconclusive
COc1ccc(NC(=O)COc2ccccc2Cc2ccccc2)cc1S(N)(=O)=O	ELG1 DNA repair 6.5µM, RORg inh inconclusive, Gal4-VP16 FLuc inconclusive
COc1ccc(NC(=O)N2CCCC3(CCN(C(=O)c4cccc(F)c4)CC3)C2)cc1	none (no result: TSHR antag, ELG1 DNA repair)
C=CCNC(=S)Nc1ccc(OC(F)F)c(Cl)c1	ELG1 DNA repair inconclusive, RORg inh inconclusive, Gal4-VP16 FLuc inconclusive
Cc1ccc2oc(-c3cccc(NC(=S)NC(=O)/C=C/c4ccco4)c3)nc2c1	ELG1 DNA repair inconclusive, RORg inh 3.5µM, Gal4-VP16 FLuc 10µM
Cc1ccc(/C=C/C(=O)c2ccc(O)cc2)cc1	ELG1 DNA repair inconclusive, RORg inh 2µM, Gal4-VP16 FLuc 7.1µM
C[C@@H]1CC[C@]2(C(=O)O)CC[C@]3(C)C(=CCC4[C@@]5(C)C[C@@H](O)[C@H](O)[C@@](C)(CO)C5[C@H](O)C[C@]43C)C2[C@H]1C (stereo partly specified)	RORg inh inconclusive, Gal4-VP16 FLuc inconclusive (no result: TSHR antag, ELG1 DNA repair)
C=C(CC1([C@@H](NP(=O)(c2ccccc2)c2ccccc2)[C@H]2C[C@@H]2CCCC)CC1)c1cccc(OC)c1	Gal4-VP16 FLuc inconclusive (no result: TSHR antag, ELG1 DNA repair)
COc1cc(Cl)c(C)cc1NC(=O)COC(=O)c1ccc(CN2CCCC2=O)cc1	none (no result: RORg inh, FBPA coupling cs, Gal4-VP16 FLuc)
CCn1c(-c2ccc(C(C)(C)C)cc2)n[nH]c1=S	RORg inh inconclusive, Gal4-VP16 FLuc 3.16µM
CCCCn1c(N)c(N(CCOC)C(=O)c2ccc(F)c(S(=O)(=O)N3CCOCC3)c2)c(=O)[nH]c1=O	none (no result: RORg inh, FBPA coupling cs, Gal4-VP16 FLuc)
CCCn1c(C)nc2c(NC3CCCCC3)nc(C)nc21	RORg inh 16µM (no result: TSHR antag, ELG1 DNA repair)
COc1cc(C(=O)OCC(=O)Nc2ccc(SC(F)F)cc2)cc(OC)c1OC	ELG1 DNA repair inconclusive, RORg inh inconclusive, Gal4-VP16 FLuc 1µM
COc1ccc(C(=O)N2CCCC(CCC(=O)N3CCN(c4ccccn4)CC3)C2)cc1 (stereo unspecified)	none
CSc1sccc1/C=N/NC(=O)c1ccncc1	RORg inh inconclusive
COc1ccc2nc(NNC(=O)C3COc4ccccc4O3)sc2c1 (stereo unspecified)	RORg inh 2.8µM, Gal4-VP16 FLuc inconclusive
Nc1nc2[nH]cc(CCc3ccc(C(=O)NC(CCC(=O)O)C(=O)O)cc3)c2c(=O)[nH]1 (stereo unspecified)	none (no result: TSHR antag, ELG1 DNA repair, FBPA coupling cs)
Cc1ccc(C2=NNC(C(O)C(O)C(O)CO)S2)cc1 (stereo unspecified)	ELG1 DNA repair inconclusive, RORg inh inconclusive, Gal4-VP16 FLuc inconclusive
Cc1cccc(/C(N)=N/OC(=O)c2cccs2)c1	ELG1 DNA repair inconclusive, RORg inh 8.9µM, Gal4-VP16 FLuc inconclusive
COc1ccc(-c2c(C)nn3c(N4CCN(Cc5ccccc5)CC4)cc(C)nc23)cc1OC	ELG1 DNA repair 4.6µM
Cc1cc(OCCCn2ccnc2)cc(C(C)C)c1	RORg inh 31.6µM
CCc1cccc(NS(=O)(=O)c2ccc3c(c2)N(C)CCO3)c1	Gal4-VP16 FLuc inconclusive (no result: FBPA coupling cs)
COc1ccc(S(=O)(=O)NCCOc2cccc3cccnc23)cc1OC	none
Cc1c(/C=N/NC(=O)c2ccc(O)cc2)c2ccccn2c1C(=O)c1ccc(F)cc1	ELG1 DNA repair inconclusive
COC(=O)Nc1cc(C)nc2ccccc12	RORg inh inconclusive
CCOc1cc(OCC)cc(C(=O)NC(=S)Nc2cccc(C(F)(F)F)c2)c1	RORg inh 5.01µM
N#Cc1c(NC(=O)CSc2nc(-c3ccccc3)cc(C(F)(F)F)n2)sc2c1CCC2	ELG1 DNA repair 7.3µM
CCC(C)C1NC(=S)N(C2CCCCC2)C1=O (stereo unspecified)	RORg inh 6.31µM, Gal4-VP16 FLuc 11.2µM
CCCCC1=CC2=C(OC(C)=O)C(=O)C(C)(OC(=O)CC)C(=O)C2=CO1 (stereo unspecified)	none (no result: TSHR antag, ELG1 DNA repair)
COc1ccc(-c2nnc3n2N=C(C)CS3)cc1	none
COCCn1c(=O)c(-c2cn(C)c3ccccc23)nc2cnc(Oc3ccc(OC)cc3)nc21	none (no result: TSHR antag, ELG1 DNA repair)
CCOc1ccc(NC(=O)CN2CCc3cc4c(cc3C2)OCCCO4)cc1OCC	none (no result: FBPA coupling cs)
CCOC(=O)c1oc2cccc(OCC(O)CNC(C)C)c2c1C (stereo unspecified)	FBPA coupling cs -76, Gal4-VP16 FLuc 16µM
C/C(=N\Nc1ccc([N+](=O)[O-])cc1[N+](=O)[O-])c1ccc(-n2nncc2C(C)(C)C)cc1	ELG1 DNA repair 10µM
NNC(=S)NCc1ccccc1	ELG1 DNA repair inconclusive, RORg inh 2.8µM, Gal4-VP16 FLuc 10µM
CCc1nnc(NC(=O)C2Cc3ccccc3CN2S(=O)(=O)c2c(C)c(C)cc(C)c2C)s1 (stereo unspecified)	ELG1 DNA repair inconclusive, RORg inh 11µM
O=C1C=C(N2CCOCC2)c2ccccc2C1=O	ELG1 DNA repair inconclusive, RORg inh 4µM, FBPA coupling cs -66, Gal4-VP16 FLuc 3.2µM
